From PubChem BioAssay AID588689 (Southern Research Specialized Biocontainment Screening …, 2011)
Out of some 340,000 compounds screened, about 1,000 (0.29%) were called active. Rule as the data show it: inconclusive = inhibition above about 29% without an active follow-up result; inactive = below that. Not all results are given here. Entries with a potency or affinity are not part of this list.

Molecular target: Genome polyprotein (Dengue virus type 2 (strain 16681-PDK53)) (UniProt P29991)
Experiment: Dengue-2 NS5 methyltransferase inhibitors, primary screen, biochemical, confirmation dose response (AID 588689)
Conditions: Dengue-2 NS5 methyltransferase capping enzyme assay, at 25 µM, stronger effect = higher value
[1] = measured here: pilot screen replicate inhibition

| SMILES | inhibition | inhibition [1] [%] |
| --- | --- | --- |
| Cc1nn(CCCC(=O)NCc2ccccc2)c(C)c1[N+](=O)[O-] | -1.91% (inactive) |  |
| CCCn1c(N)c(N(CCOC)C(=O)c2ccc([N+](=O)[O-])c(C)c2)c(=O)[nH]c1=O | -3.56% (inactive) |  |
| COc1ccc(S(=O)(=O)N2CCN(C(=O)Cc3cccs3)CC2)cc1 | -2.65% (inactive) |  |
| CC(C)c1nc2ccc(NC(=O)C3CCCCC3)cc2[nH]1 | 4.05% (inactive) |  |
| O=C(C1=C(O)C(=O)N(CCN2CCOCC2)C1c1ccco1)c1cc2ccccc2o1 (stereo unspecified) | -8.02% (inactive) |  |
| CC(=C/c1ccccc1)/C=N/n1c(-c2ccco2)n[nH]c1=S | -1.88% (inactive) | 2.73 |
| CC(/C=N/n1c(-c2ccco2)n[nH]c1=S)=C\c1ccccc1 | 1.83% (inactive) |  |
| O=C(Nc1ccccc1C(=O)O)c1ccc2c(c1)C(=O)N(c1cccc([N+](=O)[O-])c1)C2=O | 17.6% (inactive) |  |
| Cc1ccc(C(=O)O)cc1NC(=O)c1ccc2c(c1)C(=O)N(c1ccc([N+](=O)[O-])cc1)C2=O | -4.57% (inactive) |  |
| Cc1cc(C(=O)CSc2nnc(N)s2)c(C)n1Cc1ccco1 | -12.5% (inactive) |  |
| COc1ccccc1N1C(=O)C(Cl)=C(N2CCCC2)C1=O | -1.98% (inactive) | 0.315 |
| CCOc1ccc(N2C(=O)CC(N3CCOCC3)C2=O)cc1 (stereo unspecified) | -2.04% (inactive) |  |
| COc1ccc(N2C(=O)C(Cl)=C(N3CCN(Cc4ccccc4)CC3)C2=O)cc1 | -1.61% (inactive) |  |
| CCc1ccc(N2CCN(C(=O)N3CCOCC3)CC2)cc1 | -8.84% (inactive) |  |
| CCOc1ccc(N2C(=O)c3ccccc3C2=O)cc1 | 1.62% (inactive) |  |
| CCc1ccc(N2C(=O)C(Cl)=C(N3CCCCCC3)C2=O)cc1 | -5.23% (inactive) |  |
| COc1ccc(N2C(=O)C(Cl)=C(N3CCCC3)C2=O)cc1 | -10.6% (inactive) |  |
| COc1ccc(OC)c(N2C(=O)C(Cl)=C(N3CCCCC3)C2=O)c1 | 0.68% (inactive) |  |
| COc1cccc(-c2nc3ccc(C(=O)N4CCCC(O)C4)cc3o2)c1 (stereo unspecified) | -1.93% (inactive) |  |
| CSc1ccc(CN(C)C(=O)c2ccc(S(=O)(=O)Nc3c(C)n(C)n(-c4ccccc4)c3=O)cc2)cc1 | -9.48% (inactive) |  |
| CCOC(=O)CSc1nnnn1-c1cc(OC)ccc1OC | -2.05% (inactive) |  |
| C=CC[C@H](CC(=O)NCCO)C(=O)NCCOC(=O)[C@@H](CC=C)Cc1ccc(F)cc1 | -5.62% (inactive) |  |

| SMILES | inhibition | inhibition [1] [%] |
| --- | --- | --- |
| CCCNC(=O)N1C2=NC(C(=O)OC)=C(C(=O)OC)[C@@H]3N(Cc4ccccc4)c4ccccc4[C@]23C[C@H]1CO | -2.73% (inactive) |  |
| CCCC1Nc2ccc(C(=O)O)cc2C2C=CCC12 (stereo unspecified) | 11.1% (inactive) |  |
| CCOC(=O)c1ccc2c(c1)C1C=CCC1C(C(=O)OCC)N2 (stereo unspecified) | 10.8% (inactive) |  |
| O=C(O)C1Nc2ccc(Br)cc2C2C=CCC12 (stereo unspecified) | 55.7% (inactive) |  |
| CC(C)CNC(=O)C1Nc2ccc(C(F)(F)F)cc2C2C=CCC12 (stereo unspecified) | 2.4% (inactive) |  |
| CC(=O)c1ccc2c(c1)C1C=CCC1C(c1ccncc1)N2 (stereo unspecified) | 50.2% (inactive) |  |
| O=C(O)c1ccc2c(c1)C1C=CCC1C(c1ccncc1)N2 (stereo unspecified) | -11.1% (inactive) |  |
| CCOC(=O)C1Nc2ccc(Br)cc2C2C=CCC12 (stereo unspecified) | 5.02% (inactive) |  |
| CCOC(=O)C1Nc2ccc(C)cc2C2C=CCC12 (stereo unspecified) | 8.8% (inactive) |  |
| CCN(CC)S(=O)(=O)c1ccc(N2CCOCC2)c(NC(=O)c2cc3ccccc3oc2=O)c1 | -2.2% (inactive) |  |
| COC(CNC(=O)c1cnn2c(C)c(Cc3ccccc3)c(C)nc12)OC | -1.46% (inactive) |  |
| Cc1cc(NC(=O)CSc2nc3cc(Cl)ccc3o2)no1 | 1.78% (inactive) |  |
| COc1ccc(NC(=S)NN2C(C)CCCC2C)cc1 (stereo unspecified) | -6.57% (inactive) |  |
| Cc1ccc(S(=O)(=O)N(C)CC(=O)N2CCCc3ccccc32)cc1 | 3.9% (inactive) |  |
| Cc1ccc(S(=O)(=O)ON2C(=O)c3cccc4cccc(c34)C2=O)cc1 | 14.2% (inactive) |  |
| COc1ccc(OC)c(S(=O)(=O)ON2C(=O)c3ccccc3C2=O)c1 | 12.6% (inactive) |  |
| Cc1cc(C)c(C)c(S(=O)(=O)ON2C(=O)c3ccccc3C2=O)c1C | -4.83% (inactive) |  |
| Cc1ccc(S(=O)(=O)N2CCN(C(=O)CN3C(=O)c4ccccc4C3=O)CC2)c(C)c1 | -3.1% (inactive) |  |
| COC(=O)c1ccnc(SCC(=O)c2ccccc2)c1 | -7.25% (inactive) |  |
| Cc1cc(C)c(N2C(=O)C3C4CC(=O)C(c5ccccc54)C3C2=O)c(C)c1 (stereo unspecified) | -3.14% (inactive) |  |
| c1ccc(-c2nc3ccccc3c3nc4ccccc4n23)cc1 | 0.36% (inactive) |  |
| On1c(-c2ccccc2)nc2ccccc21 | -0.77% (inactive) |  |
